Measurements as given in PubChem BioAssay AID1645879 (National Center for Advancing Translational Sciences (NCATS), 2021).
Inconclusive results are not listed. Values without a mark were called inactive. The source made the active and inactive calls. Calls follow the shape of the dose curve; as a rule, active = well fitted inhibition curve with a large enough effect; inconclusive = small, poorly fitted or top-dose-only effect; inactive = no such curve, though single readings can be large or run the other way.

Assay: Counterscreen qHTS assay for inhibitors of N-terminal methyltransferase 1 (NTMT1): SPKRIA Counterscreen Assay
Details: biochemical qHTS; series mostly up to 99.2 µM; activity change, negative = inhibition: at the top concentration
Procedure, shortened: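 Luminescent SAH detection after 30 min room-temperature reaction with 1 uM SPKRIA, following 15 min compound preincubation. Percent inhibition, normalized to control, fitted by 4-parameter Hill equation.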

Row | Compound | activity change, negative = inhibition [%] | Potency
1 | O=c1c(-c2ccc(O)cc2)coc2cc(O)ccc12 | -27.1 | 
2 | CC(C)=CCC/C(C)=C/CC/C(C)=C/CSc1ccccc1C(=O)O | -2.24 | 
3 | Nc1ccc2nc(-c3ccc(O)cc3)sc2c1 |  | 44.7 µM (active)
4 | CC(=O)Nc1sc2c(c1-c1ccc3scnc3c1)CCNC2 | 6.48 | 
5 | COc1ccc(C(=O)Nc2onc3c2CCCC3)cc1 | -13.9 | 
6 | Cc1ccc(-n2ncc3c(NCCCN(C)C)ncnc32)cc1Cl |  | 44.7 µM (active)
7 | COc1cc2c(cc1O)CC[C@H]1[C@@H]2CC[C@]2(C)[C@H](O)CC[C@@H]12 |  | 50.1 µM (active)
8 | COCCCNc1ncnc2onc(-c3ccc(F)cc3)c12 |  | 50.1 µM (active)
9 | O=c1cc(-c2ccccc2)oc2ccccc12 |  | 112 µM (active)
10 | COc1ccc(C(=O)Nc2noc3ccccc23)cc1 |  | 39.8 µM (active)
11 | Cc1ccc2nc(-c3ccc(O)cc3)c(Nc3ccc(Cl)cc3)n2c1 | -11.1 | 
12 | Cc1ccc(Nc2ncnc3c2cnn3-c2ccccc2)c(C)c1 |  | 7.94 µM (active)
13 | NC(=O)C1CCN(c2nc(-c3ccccc3Cl)cs2)CC1 | 0.963 | 
14 | NC(=O)C1CCN(c2nc(-c3ccc(F)cc3)cs2)CC1 |  | 44.7 µM (active)
15 | COc1cccc(/C=C/c2nc(C#N)c(NCCN(C)C)o2)c1 | -10.1 | 
